PvdQ acylase: P. aeruginosa PvdQ acylase inhibition | purified PvdQ acylase, fluorescence plate reader | actives 0.063% (n = 340,000) | inhibition, % at 10 µM; in the data active = inhibition above about 30%, passing the limit was not always enough; inconclusive = no clear call, values can overlap the other calls;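 note: 0% = vehicle neutral wells and 100% = reference inhibitor wells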
JMJD2C inh: human JMJD2C demethylase inhibition | GST-JMJD2C(1-420) H3K9me3 demethylation, DELFIA europium | inhibition, % at 2.35 µM | actives 0.069% (n = 330,000) | AID 2099;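 active = more than half of a compound's replicate wells show inhibition beyond 50%, single wells judged on their own value; inconclusive = some, but no more than half, of replicates pass 50% inhibition; inactive = no replicate passes 50% inhibition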;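 note: signal counts dimethyl H3K9 product captured on neutravidin plate; 0% = median of DMSO wells and 100% = 0.3 times that DMSO median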
SUMO Mot1 rescue: blocks SUMOylation pathway, rescuing yeast Mot1-301 growth; S. cerevisiae Mot1-301 growth rescue, ATP luminescence, 38.5C; percent above DMSO median, 100 means doubled; growth rescue, % at 18.8 µM; actives 1% (n = 320,000);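 active = every valid replicate shows activation above 250% relative to neutral control wells; inactive = the rest, any valid replicate at or below 250%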;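 note: OY570 slx delta 5 strain wells were the positive control but not used for scaling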
p-CIP stab down: compounds decreasing mouse p/CIP protein stability | Q05BA5 | actives 0.01% (n = 290,000) | F442A p/CIP-EGFP cells, EGFP fluorescence, 16 h | decrease of EGFP signal, % at 10 µM | AID 1984;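 active = EGFP signal decrease of at least 30% at 10 µM or well 3 SD below plate mean, unless failing retest; inactive = the rest, including hits failing retest or dose response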
HDAC3 inhib: human HDAC3 inhibition | O15379 | recombinant HDAC3, fluorogenic peptide/trypsin coupled, fluorescence | inhibition, % at 8.3 µM | actives 0.15% (n = 320,000) | AID 2718; in the data active = inhibition above about 26%, passing the limit was not always enough; inconclusive = no clear call, values can overlap the other calls
Target sequence (O15379 whole entry, looked up): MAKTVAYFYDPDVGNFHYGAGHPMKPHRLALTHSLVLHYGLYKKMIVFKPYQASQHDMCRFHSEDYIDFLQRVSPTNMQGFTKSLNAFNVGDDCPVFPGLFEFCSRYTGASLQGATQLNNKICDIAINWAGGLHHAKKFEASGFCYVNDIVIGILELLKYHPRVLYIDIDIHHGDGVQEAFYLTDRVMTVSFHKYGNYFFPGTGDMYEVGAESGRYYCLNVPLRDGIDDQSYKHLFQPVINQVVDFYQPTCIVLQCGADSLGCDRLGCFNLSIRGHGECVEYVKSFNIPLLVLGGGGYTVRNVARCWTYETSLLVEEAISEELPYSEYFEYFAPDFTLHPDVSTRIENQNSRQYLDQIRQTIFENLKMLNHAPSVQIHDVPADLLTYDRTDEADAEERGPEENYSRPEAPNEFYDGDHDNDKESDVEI
PHOSPHO1 block: PHOSPHO1 (human) inhibition; Q8TCT1; recombinant PHOSPHO1, absorbance phosphatase assay; inhibition, % at 13.3 µM; actives 1.1% (n = 290,000); AID 1565; in the data active = inhibition above about 60%
* hit, by the source's call; ? = inconclusive; nt = no result shown. Shown are actives, neighbours in structure and some others; about 2.2% of the full set was active somewhere.

SMILES	PvdQ acylase	JMJD2C inh	SUMO Mot1 rescue	p-CIP stab down	HDAC3 inhib	PHOSPHO1 block
CC(Sc1nnc(COc2ccc3ccccc3c2)n1C)C(=O)O (centres undefined)	-11.2	8.1	1.9	-2.7	9.4	76.4*
COc1ccc2nc(NC(=S)N(C)C)sc2c1	-1.0	-11.2	-20.9	-1.7	6.1	94.6*
CCc1nnc(SCC(=O)NC2CC2)n1CC	14.3	4.3	5.8	1.0	-11.1	21.2
O=C(Cc1ccc(Br)cc1)OCC(=O)N1CCCCCC1	-4.2	7.2	-0.2	nt	0.9	nt
COc1ccc(CNC2CCSc3ccccc32)cc1OC (centres undefined)	-9.0	-11.4	-3.0	2.9	0.3	22.2
CN(CC(=O)Nc1sccc1C#N)S(=O)(=O)c1ccc(F)cc1	10.6	nt	nt	nt	nt	nt
C#CCNC(=O)C1=C[C@H](c2coc3ccccc3c2=O)C[C@H](OCc2ccc(CO)cc2)O1	-14.4	5.5	-8.3	-0.7	-4.9	21.9
S=c1[nH]nc(-c2cc(-c3ccco3)[nH]n2)n1-c1cccc2ccccc12	-10.0	6.3	29.2	-26.8	7.1	93.8*
COc1ccc(Cl)cc1NC(=O)CSc1nc(=O)n(CCN(C)C)c2c1CCCC2	-4.2	9.6	-2.0	nt	-1.0	nt
CCn1cc(/C=C(\NC(=O)c2cc(OC)c(OC)c(OC)c2)C(=O)NCCCN2CCOCC2)c2ccccc21	-5.6	-1.8	-3.6	-3.6	7.4	64.9*
COc1cc(C(=O)Oc2cc(C)[nH]c(=O)c2[N+](=O)[O-])cc(OC)c1OC	0.3	6.9	-2.0	6.3	3.1	3.7
COc1ccc(S(=O)(=O)NCC(=O)Nc2cccc(C)c2C)cc1OC	-9.6	-29.2	-6.1	-8.9	-0.5	-0.9
CCn1c(SCC(=O)N/N=C/C(C)=C/c2ccco2)nnc1-c1ccccc1	4.0	2.5	-7.0	1.0	7.5	69.6*
C=CCNc1nc2c3ccccc3n(C(C)=O)c2s1	-12.3	6.3	-22.0	7.9	2.5	69.9*
CCCCCCC(=O)Nc1nc(C)c(-c2csc(Nc3cc(Cl)ccc3C)n2)s1	-4.4	18.3	-3.1	-8.9	5.6	-78.8
CC(=O)NCC(=O)OCc1ccc([N+](=O)[O-])cc1	-7.2	7.7	264.1	-24.1	-0.1	-12.2
C#CCSc1nncn1C(=O)/C=C/c1ccccc1	nt	5.3	306.5	-12.7	73.4*	28.4
COC(=O)c1ccccc1S(=O)(=O)NNC(=O)c1ccccc1-n1cccc1	24.0	1.9	-2.5	-8.7	2.3	23.8
Cc1ccc(C(=O)CSc2ccccn2)cc1	7.9	-3.7	7.2	-4.8	0.2	82.7*
CC(=O)Nc1cccc(NC(=O)CCc2ccccc2)c1	4.5	-11.7	-9.7	-11.5	-11.2	0.3
CC(C)(C)c1ccc(-c2nc(N)nc(N)n2)cc1	nt	-0.2	-3.7	-9.8	1.6	17.7
CC(Sc1nnc(-c2ccco2)n1C)C(=O)Nc1nccs1 (centres undefined)	-9.6	28.7	-2.4	nt	nt	nt
CCn1c(SCC(=O)c2cccs2)nnc1-c1cccs1	-19.6	-1.3	-2.0	-2.8	3.0	70.5*
Cc1cc(C(=O)OCC(=O)Nc2c(F)cccc2F)c(C)n1-c1ccccc1	-7.7	-3.4	-11.5	-8.3	2.7	64.3*
O=C(Nc1ccc(Br)cc1)C(c1ccccc1)c1ccccc1	-12.6	-4.1	801.3*	-1.2	-5.5	19.5
SMILES	PvdQ acylase	JMJD2C inh	SUMO Mot1 rescue	p-CIP stab down	HDAC3 inhib	PHOSPHO1 block
O=C(NCc1ccco1)/C(=C/c1ccc(F)cc1)NC(=O)c1ccccc1	2.9	-3.1	-8.5	-6.4	-3.5	18.4
CCOc1ccc(-c2n[nH]c(=S)o2)cc1	7.2	13.7	4.1	-5.0	-11.9	51.9
O=C(c1cccn2c(=O)c3cc4ccccc4cc3nc12)N1CCN(c2ccccc2)CC1	nt	98.0	-19.7	-5.4	1.2	100.3*
CCn1c(C)c2c([n+]1CC)CC(C)(C)CC2=O	-6.8	10.4	270.8	-1.8	4.1	91.0*
CN(C(=O)CO/N=C/c1ccc(OC(F)F)cc1)C1CCS(=O)(=O)C1 (centres undefined)	-4.3	3.3	37.3	-6.7	8.3	32.2
O=[N+]([O-])c1cccc(N/N=C/c2cccc3ccccc23)c1	2.5	-1.3	46.3	-4.8	nt	4.1
Cc1ccc(/C=C2/SC(=O)NC2=S)o1	-1.2	nt	nt	11.0	nt	68.1*
CCC(O)CC(C(=O)NNc1ccccc1)C(=O)NNc1ccccc1 (centres undefined)	-12.1	16.9	268.5*	-3.0	0.7	-25.5
CCOC(=O)C1CCCN(C(=O)C2CCN(S(=O)(=O)CC)CC2)C1 (centres undefined)	-5.5	-4.2	11.3	2.7	1.2	60.1*
C=CC[n+]1c(-c2ccc(OCC)cc2)csc1NNC(=O)Nc1ccccc1	-12.6	-2.5	20.3	-3.0	6.5	61.3*
COc1ccccc1N(CC(=O)NC1CCCCC1)C(=O)CCC(=O)Nc1nccs1	-5.8	5.0	-10.6	3.4	?	14.5
Cc1ccc(/C=N/NC(=O)CNC(=O)c2cccs2)cc1	-3.6	-2.5	4.6	-6.3	-5.6	66.2*
O=C(COc1nsnc1N1CCOCC1)Nc1ccc(Cl)cc1	0.6	-5.7	3.8	-5.9	1.7	24.9
CCOc1ccc(NC(=O)CCNS(=O)(=O)c2ccc3c(c2)CCC(=O)N3)cc1	-9.9	-19.4	-6.9	0.0	4.8	11.9
N#C/C(=C\c1ccc([N+](=O)[O-])o1)c1nc2ccccc2[nH]1	nt	4.8	357.0*	-245.4	3.6	-4.5
N/N=C1\CCCc2c1[nH]c1ccc([N+](=O)[O-])cc21	nt	2.4	-4.6	3.8	-3.0	88.2*
CNc1cccccc1=S	-13.0	16.4	52.9	-2.7	?	75.7*
CCc1nc2ccccc2c(C(=O)Nc2cccc(C)c2)c1C	-2.0	1.3	-8.0	0.7	-1.1	49.1
COc1cccc(CC2CC(=O)N(c3ccc4c(C)cc(=O)oc4c3)C2=O)c1 (centres undefined)	-16.4	0.7	-6.3	-1.3	-5.8	60.9*

Assay outcomes (PubChem BioAssay)
